± gives the standard deviation of the averaged measurements.
tested on: Escherichia coli Nissle 1917; assay: area under OmniLog respiration curve over 48 h (OmniLog units x h); higher = more growth / nutrient utilisation; extreme values may be limits of the assay; settings: nutrient role: C-Source, carboxylic acid; incubation: 48 h, 37 °C
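For DuctApe activity index of respiration/growth curve (0 no growth to 9 maximum) in this document: biolog PM4 phosphorus and sulfur plates, tetrazolium violet dye reduction read in the OmniLog every 15 min, kinetic curves scored by DuctApe, each plate run in triplicate.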

SMILES	area under OmniLog respiration curve
CO[C@@H]1O[C@H](C(=O)O)[C@@H](O)[C@H](O)[C@H]1O [b-Methyl-D-Glucuronic acid]	6620 ± 580
CCC(=O)C(=O)O [a-Ketobutyric acid]	800 ± 760
O=C(O)[C@@H](O)[C@H](O)C(=O)O [D-Tartaric acid]	8.46 ± 6.5
CC[C@H](O)C(=O)O [a-Hydroxybutyric acid]	2930 ± 240
O=C(O)C(=O)O [Oxalic acid]	5.41 ± 1.2
C/C(=C/C(=O)O)C(=O)O [Citraconic acid]	4.72
O=C(O)C[C@@H](O)C(=O)O [D-Malic acid]	3920 ± 860
O=C1O[C@H]([C@@H](O)CO)[C@@H](O)[C@@H]1O [L-Galactonic acid-g-Lactone]	10200 ± 640
O=C(O)/C=C/C(=O)O [Fumaric acid]	8610 ± 570
NC(=O)CCC(=O)O [Succinamic acid]	9.14 ± 6

same assay, conditions: nutrient role: sole nitrogen source (pyruvate carbon); incubation: 48 h, 37 °C

SMILES	area under OmniLog respiration curve
CC(O)C(N)=O (racemic) [DL-Lactamide]	57 ± 91
NC=O [Formamide]	38.4 ± 58
NC(=O)NC1NC(=O)NC1=O (stereo unspecified) [Allantoin]	500 ± 670
N[C@@H](Cc1c[nH]c2ccccc12)C(=O)O [L-Tryptophan]	3670 ± 1500
CCCCCN [N-Amylamine]	12.9 ± 14
NO [Hydroxylamine]	5.62 ± 1.6
O=c1cc[nH]c(=O)[nH]1 [Uracil]	103 ± 170
N[C@@H]1C(O)O[C@H](CO)[C@@H](O)[C@@H]1O (stereo partly drawn) [D-Mannosamine]	1020 ± 700
N[C@H]1C(O)O[C@H](CO)[C@H](O)[C@@H]1O (stereo partly drawn) [D-Galactosamine]	11.2 ± 11
NCCO [Ethanolamine]	27.4 ± 39
CCC(N)C(=O)O (racemic) [DL-a-Amino-N-Butyric acid]	6040 ± 1200
O=c1[nH]c(=O)c2nc[nH]c2[nH]1 [Xanthine]	2650 ± 1100
NC(=O)NC(N)=O [Biuret]	3650 ± 1400

same assay, conditions: nutrient role: sole phosphorus source (pyruvate carbon); incubation: 48 h, 37 °C

SMILES	area under OmniLog respiration curve
Nc1nc2c(ncn2[C@@H]2O[C@H](CO)[C@@H](OP(=O)(O)O)[C@H]2O)c(=O)[nH]1 [Guanosine 3`-Monophosphate]	9730 ± 510
O=P(O)(O)OC(CO)CO [b-Glycerol Phosphate]	8820 ± 470
Cc1cn([C@H]2C[C@H](O)[C@@H](COP(=O)(O)O)O2)c(=O)[nH]c1=O [Thymidine 5`-Monophosphate]	8850 ± 380
O=P(O)(O)OC[C@H]1OC(O)[C@@H](O)[C@@H](O)[C@@H]1O (stereo partly drawn) [D-Mannose-6-Phosphate]	8540 ± 570

same assay, conditions: nutrient role: sole sulfur source (pyruvate carbon); incubation: 48 h, 37 °C

SMILES	area under OmniLog respiration curve
CSC[C@H](N)C(=O)O [S-Methyl-L-Cysteine]	17.8 ± 23
O=S(=O)(O)CCO [2-Hydroxyethane Sulfonic acid]	7790 ± 450
CSCCC(NC(C)=O)C(=O)O (racemic) [N-Acetyl-D,L-Methionine]	5080 ± 220
O=S(=O)(O)SSS(=O)(=O)O [Tetrathionate]	7150 ± 120
CC(=O)N[C@@H](CS)C(=O)O [N-Acetyl-L-Cysteine]	55.4 ± 54
N[C@@H](CS)C(=O)NCC(=O)O	6960 ± 77

tested on: Escherichia coli Nissle 1917; assay: DuctApe activity index of respiration/growth curve (0 no growth to 9 maximum) (index 0-9); higher = more growth / nutrient utilisation, active = 3 or more; extreme values may be limits of the assay; settings: nutrient role: C-Source, carbohydrate; incubation: 48 h, 37 °C

SMILES	DuctApe activity index
O=C(CO)[C@@H](O[C@H]1O[C@H](CO)[C@@H](O)[C@H](O)[C@H]1O)[C@H](O)[C@H](O)CO [Turanose]	0.333 (inactive)
OC[C@H]1O[C@@](CO)(O[C@H]2O[C@H](CO)[C@@H](O)[C@H](O)[C@H]2O)[C@@H](O)[C@@H]1O [Sucrose]	1.67 (inactive)
OC[C@H]1O[C@@H](O[C@@H]2[C@@H](CO)OC(O)(CO)[C@H]2O)[C@H](O)[C@@H](O)[C@H]1O (mixture of isomers) [Lactulose]	8 (active)
OCC1OC(OC2C(CO)OC(O)C(O)C2O)C(O)C(O)C1O [D-Cellobiose]	1.33 (inactive)
OC[C@H]1O[C@H](OC[C@H]2OC(O)[C@H](O)[C@@H](O)[C@@H]2O)[C@H](O)[C@@H](O)[C@H]1O (stereo partly drawn) [D-Melibiose]	7.67 (active)

same assay, conditions: nutrient role: C-Source, carboxylic acid; incubation: 48 h, 37 °C

SMILES	DuctApe activity index
CO[C@@H]1O[C@H](C(=O)O)[C@@H](O)[C@H](O)[C@H]1O [b-Methyl-D-Glucuronic acid]	7.33 (active)
CCC(=O)C(=O)O [a-Ketobutyric acid]	1.67 (inactive)
O=C(O)[C@@H](O)[C@H](O)C(=O)O [D-Tartaric acid]	0 (inactive)
CC[C@H](O)C(=O)O [a-Hydroxybutyric acid]	4 (active)
O=C(O)C(=O)O [Oxalic acid]	0 (inactive)
C/C(=C/C(=O)O)C(=O)O [Citraconic acid]	0 (inactive)
O=C(O)C[C@@H](O)C(=O)O [D-Malic acid]	5.33 (active)
O=C1O[C@H]([C@@H](O)CO)[C@@H](O)[C@@H]1O [L-Galactonic acid-g-Lactone]	9 (active)
O=C(O)/C=C/C(=O)O [Fumaric acid]	8.33 (active)
NC(=O)CCC(=O)O [Succinamic acid]	0 (inactive)

same assay, conditions: nutrient role: sole nitrogen source (pyruvate carbon); incubation: 48 h, 37 °C

SMILES	DuctApe activity index
CC(O)C(N)=O (racemic) [DL-Lactamide]	0 (inactive)
NC=O [Formamide]	0 (inactive)
NC(=O)NC1NC(=O)NC1=O (stereo unspecified) [Allantoin]	1.67 (inactive)
N[C@@H](Cc1c[nH]c2ccccc12)C(=O)O [L-Tryptophan]	4.67 (active)
CCCCCN [N-Amylamine]	0 (inactive)
NO [Hydroxylamine]	0 (inactive)
O=c1cc[nH]c(=O)[nH]1 [Uracil]	0 (inactive)
N[C@@H]1C(O)O[C@H](CO)[C@@H](O)[C@@H]1O (stereo partly drawn) [D-Mannosamine]	1.67 (inactive)
N[C@H]1C(O)O[C@H](CO)[C@H](O)[C@@H]1O (stereo partly drawn) [D-Galactosamine]	0 (inactive)
NCCO [Ethanolamine]	0 (inactive)
CCC(N)C(=O)O (racemic) [DL-a-Amino-N-Butyric acid]	7 (active)
O=c1[nH]c(=O)c2nc[nH]c2[nH]1 [Xanthine]	4 (active)
NC(=O)NC(N)=O [Biuret]	5 (active)

Source: the supplement of paper PMC9801561
